Experimental data as given in the supplement of paper PMC12636033.
± gives the standard deviation of the averaged measurements. The full ranking holds about 33,000 sequences; the median of “E-score (rank enrichment, -0.5 to 0.5)” is about -0.0068, and the highest 2% start at about 0.24. Only a selection was taken, and the highest values are over-represented in it overall.

test system: muMax20 (Max(13-93) K31hArg/K57hArg, M65Nle); test: PBM 8-mer E-score (E-score (rank enrichment, -0.5 to 0.5)); higher = stronger preferential binding
Experimental: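 Protein binding microarray (universal PBM chip covering all 10-mers in fixed probe flanks) with chemically synthesized human Max(13-93) bHLH-LZ analogs (not full-length Max) bearing noncanonical residues (hArg, Tha, Aib, Nle at 65) and aromatic Cys staples. Read-out per 8-mer (and its reverse complement): E-score (rank-based enrichment, -0.5 to 0.5) and Z-score of median probe intensity.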

Row | Sequence | PBM 8-mer E-score
1 | ACATAGCA | 0.272 ± 0.032
2 | GATACATA | 0.204 ± 0.044
3 | GCGTCGAC | -0.038 ± 0.027
4 | AAAAAGCT | 0.272 ± 0.099
5 | CACGTGTC | 0.448 ± 0.053
6 | CGGTCCTA | -0.17 ± 0.11
7 | CGCCGCTA | -0.204 ± 0.0029
8 | TAATAACA | 0.124 ± 0.0069
9 | AAATCGAG | 0.0488 ± 0.046
10 | CGAGCAGC | -0.0303 ± 0.083
11 | CTAGTAAA | 0.0505 ± 0.014
12 | AAAAAAAC | 0.236 ± 0.056
13 | GACCACGC | 0.121 ± 0.055
14 | ATATACAC | 0.169 ± 0.004
15 | TAAAAGTA | 0.189 ± 0.074
16 | CTACCAAC | 0.118 ± 0.079
17 | CAGAGTGA | 0.00192 ± 0.0028
18 | AAATTGAC | -0.0252 ± 0.075
19 | ACCGGCTG | -0.257 ± 0.018
20 | ACCACCCC | -0.0712 ± 0.063
21 | ATCCGGTA | -0.00311 ± 0.041
22 | CTGAGCTA | -0.17 ± 0.098
23 | ACAATAAC | 0.191 ± 0.0039
24 | AAGTGTCG | 0.0406 ± 0.12
25 | AATTACGC | 0.0652 ± 0.043

Row | Sequence | PBM 8-mer E-score
26 | CCCGGCTC | -0.299 ± 0.021
27 | ATCATAAA | 0.212 ± 0.046
28 | ATATTCAA | 0.197 ± 0.0025
29 | CCAACCAG | -0.16 ± 0.022
30 | AACACATG | 0.317 ± 0.053
31 | ATACCAAC | 0.271 ± 0.01
32 | CCTTTCAC | 0.116 ± 0.056
33 | AATGTTGA | -0.00564 ± 0.1
34 | ATATGATA | 0.273 ± 0.081
35 | CTAGATTA | 0.104 ± 0.021
36 | GAGGCAAA | 0.154 ± 0.077
37 | CACATATA | 0.325 ± 0.081
38 | ATAGTAGA | 0.253 ± 0.031
39 | AACCATTA | 0.269 ± 0.0088
40 | AATATAAT | 0.156 ± 0.065
41 | CACTCGAG | -0.165 ± 0.12
42 | AAGGCCGG | -0.243 ± 0.084
43 | ATCGCGCG | 0.0373 ± 0.16
44 | CACAGGCC | -0.118 ± 0.0028
45 | AACAAGTT | 0.0361 ± 0.093
46 | GGTGGATA | -0.0515 ± 0.1
47 | AAAGATCG | -0.152 ± 0.035
48 | TGCTGGAA | -0.0216 ± 0.063
49 | ATGATGTA | 0.171 ± 0.12
50 | CTACTTCA | 0.00799 ± 0.001

Row | Sequence | PBM 8-mer E-score
51 | AGCCTATA | 0.25 ± 0.083
52 | CTCAAATA | 0.0362 ± 0.0096
53 | ATTATTTG | 0.212 ± 0.051
54 | CCAGGTGA | -0.121 ± 0.026
55 | ATACAACA | 0.254 ± 0.025
56 | AGGTGCAT | 0.0164 ± 0.091
57 | GCTTGCAC | -0.252 ± 0.0059
58 | CTACATAA | 0.0871 ± 0.052
59 | CCTGTCGC | -0.224 ± 0.021
60 | AATATGTG | 0.28 ± 0.094
61 | AAATGTGG | 0.139 ± 0.016
62 | ATCGCGGG | -0.145 ± 0.056
63 | TAATATAA | 0.232 ± 0.018
64 | CGGCTACC | -0.274 ± 0.058
65 | TAATCACA | 0.264 ± 0.042
66 | GATTATAA | 0.242 ± 0.016
67 | AAATTTCG | 0.186 ± 0.12
68 | ACATATAG | 0.0848 ± 0.12
69 | CGCGCTCC | -0.0678 ± 0.11
70 | GGTAAGAA | 0.0527 ± 0.1
71 | TTAAACAA | 0.0932 ± 0.11
72 | GTACAAAC | 0.116 ± 0.0057
73 | AATTGCTC | -0.0189 ± 0.0015
74 | ATAACCGG | -0.0406 ± 0.073
75 | CCAGTCCA | -0.0788 ± 0.061

Row | Sequence | PBM 8-mer E-score
76 | CATGTTGA | 0.193 ± 0.044
77 | CAAGTGGG | 0.0751 ± 0.013
78 | GTTGTATA | 0.249 ± 0.025
79 | CATATGTA | 0.257 ± 0.061
80 | ACACGTCA | 0.246 ± 0.006
81 | ACGCGGGG | 0.0227 ± 0.021
82 | AAAAGACC | 0.0838 ± 0.031
83 | ATCATGTC | 0.225 ± 0.024
84 | ATGTTTGC | 0.119 ± 0.034
85 | ATATTTAC | 0.196 ± 0.025
86 | CTGTAAAG | -0.0854 ± 0.0043
87 | ATATCTTC | 0.273 ± 0.027
88 | AACGTGGC | 0.0382 ± 0.033
89 | CGCAACAA | 0.257 ± 0.049
90 | GGCAGAAA | 0.135 ± 0.072
91 | AACAATTC | 0.127 ± 0.014
92 | GCCCGCCC | 0.0169 ± 0.057
93 | CCACGCGA | 0.0738 ± 0.016
94 | CCAATAAG | -0.0178 ± 0.017
95 | CCATGTCG | -0.0015 ± 0.13
96 | ACAATAAT | 0.286 ± 0.0027
97 | CCTTGTAG | -0.0398 ± 0.016
98 | AGCTTAAC | -0.126 ± 0.1
99 | CCGTGTCA | -0.0799 ± 0.0084
100 | GAGATGTA | 0.104 ± 0.017

Row | Sequence | PBM 8-mer E-score
101 | CACGTGAG | 0.344 ± 0.11
102 | AATGGATC | -0.167 ± 0.0063
103 | AGAACTCC | -0.0617 ± 0.081
104 | CCGGCCGC | -0.23 ± 0.0085
105 | GACCGTGC | -0.11 ± 0.054
106 | AACTTCTA | -0.0177 ± 0.042
107 | CCGGCAAA | -0.223 ± 0.11
108 | GGAATGGA | -0.00962 ± 0.022
109 | GGGAACGA | -0.0255 ± 0.026
110 | ACATTTAG | 0.136 ± 0.066
111 | GGTAAGGA | -0.00502 ± 0.057
112 | GACAATAA | 0.216 ± 0.067
113 | CCTAATTA | 0.0515 ± 0.15
114 | ATGGGCGC | -0.129 ± 0.1
115 | AATACCTA | 0.214 ± 0.067
116 | AGTGCCTA | -0.109 ± 0.091
117 | ACGTGGCC | 0.114 ± 0.13
118 | GCCCTACA | -0.127 ± 0.021
119 | CCATGTTA | 0.109 ± 0.039
120 | ATTATTTC | 0.186 ± 0.039
121 | CATGATTC | 0.0292 ± 0.013
122 | GTTTCCTA | 0.307 ± 0.033
123 | GCCCACCC | 0.294 ± 0.07
124 | CCTGTGAC | -0.0438 ± 0.0042
125 | ATAATACG | 0.19 ± 0.015

Row | Sequence | PBM 8-mer E-score
126 | CAATTCCA | -0.00806 ± 0.02
127 | ACCTATCA | 0.0576 ± 0.061
128 | CAGATCAA | -0.0923 ± 0.011
129 | ACTTATAA | 0.0449 ± 0.25
130 | GTGCCCTA | -0.0334 ± 0.02
131 | ATCTACTC | -0.0945 ± 0.036
132 | GGTTATAA | 0.145 ± 0.068
133 | TAAATGTA | 0.285 ± 0.01
134 | ACCATGTC | 0.0641 ± 0.067
135 | CTCTGCGA | -0.167 ± 0.1
136 | GCTCCCCA | 0.128 ± 0.042
137 | AGTGTGTG | 0.0857 ± 0.065
138 | CCGTTTGA | -0.202 ± 0.057
139 | ACACGTAT | 0.218 ± 0.052
140 | ATGATTAA | 0.169 ± 0.049
141 | CACACGCG | 0.258 ± 0.038
142 | ACCCAACC | 0.0711 ± 0.054
143 | AATAGTAT | 0.24 ± 0.012
144 | CTATATAA | 0.165 ± 0.12
145 | ACTAATAA | 0.222 ± 0.015
146 | AGTTAGTA | 0.27 ± 0.033
147 | CATGTGAG | 0.216 ± 0.059
148 | TATTAACA | 0.128 ± 0.13
149 | AAAGCATT | 0.1 ± 0.0071
150 | ATTAATTA | 0.258 ± 0.064

Row | Sequence | PBM 8-mer E-score
151 | GTATAATA | 0.247 ± 0.093
152 | AAACATAG | 0.126 ± 0.018
153 | GCTCTTTA | 0.0129 ± 0.059
154 | ATATATAA | 0.288 ± 0.052
155 | CGGATGCC | -0.075 ± 0.079
156 | ATGTAGAG | 0.04 ± 0.13
157 | CCTCAGTA | -0.184 ± 0.019
158 | CGGCCACC | -0.305 ± 0.094
159 | AGTACATA | 0.147 ± 0.081
160 | ATTAAGCA | 0.105 ± 0.11
161 | AACGAATT | 0.236 ± 0.0088
162 | ATAATGTA | 0.276 ± 0.0095
163 | GTCTTCCA | -0.0719 ± 0.098
164 | AACATGTA | 0.256 ± 0.028
165 | ATGTGTTG | 0.225 ± 0.018
166 | ATGTTGTG | 0.145 ± 0.062
167 | AAAGAAAA | 0.263 ± 0.074
168 | ATATTGAT | 0.25 ± 0.047
169 | ACCGGACT | -0.151 ± 0.13
170 | AATTTATC | 0.205 ± 0.02
171 | CATACACA | 0.221 ± 0.047
172 | ACTTCGGG | 0.0794 ± 0.099
